From PubChem
Myeloid diff MLP – induction of myeloid progenitor differentiation, primary screen, cell-based, flow cytometry, MLPCN library; ER-HoxA9 myeloid progenitors, lysozyme-GFP differentiation; calls only at 10 µM; 360,000 compounds, 1% hits;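 active means normalized GFP-positive differentiation at or above the plate's own cutoff, the solvent-only control mean plus 3 SD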;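 further: cells exposed to compound for four days before flow analysis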
IDE act – human IDE activators in live cells, primary screen, fluorescence polarization, HEK cells, FAbeta-B substrate; Insulin-degrading enzyme (Homo sapiens), P14735; FAbeta-B cleavage; 0% vehicle, 100% cell-free pure enzyme wells; activation, % at 5.96 µM; 340,000 compounds, 0.073% hits;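 active means activation above the mean of all tested compounds plus 3 SD, set per screening campaign, cut at about 17% in these data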
CRFR2-BP antag – antagonists of CRF-BP/CRF-R2 complex, primary screen, cell-based, HEK293, calcium dye fluorescence, uHTS | 350,000 compounds, 0.59% hits | inhibition, % at 11.8 µM | AID 588475, 2011 | CRF-induced calcium fluorescence;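 active means inhibition of the ligand-induced calcium signal above about 50% at the single tested concentration, limit read from the data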
CRFBP-R2 agonist – agonists of CRF-BP/CRF-R2 complex, primary screen, cell-based, HEK293, calcium dye fluorescence, uHTS | calcium dye fluorescence (FLIPR); percent of saturating CRF peptide response | AID 588473, 2011 | activation, % at 13.2 µM | 350,000 compounds, 0.46% hits;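 active means activation of at least 50%, plus an integration ratio under a set limit after plate pattern correction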
TPT1 inh – Candida albicans TPT1 enzyme inhibitors, primary screen, biochemical, fluorescence polarization | tRNA 2'-phosphotransferase TPT1 (Candida albicans SC5314) | recombinant caTPT1, FP RNA substrate dephosphorylation | inhibition, % at 5 µM | 300,000 compounds, 0.81% hits;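 active means inhibition above the mean of all tested compounds plus 3 SD, set per screening campaign, cut at about 24% in these data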
IDE inh – human IDE inhibitors in live cells, primary screen, fluorescence polarization, HEK cells, FAbetaB substrate | FAbetaB cleavage | inhibition, % at 5.59 µM | Insulin-degrading enzyme (Homo sapiens), P14735 | 320,000 compounds, 0.41% hits;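 active means percent inhibition above the average of all tested compounds plus 3 SD, set per screening campaign, cut at about 16% in these data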;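 further: IDE supplied by intact live HEK cells; FP after avidin binding of uncleaved biotin substrate so inhibition keeps polarization high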
Numbers stand for hits; – = inactive; ? = inconclusive; · = not tested or not shown; + = active, no number. Compounds with a hit are over-represented: about 2.6% of the library has one in this group of screens.

SMILES | Myeloid diff MLP | IDE act | CRFR2-BP antag | CRFBP-R2 agonist | TPT1 inh | IDE inh
Cc1ccc(-c2ccc(=O)n(Cc3cc(C)ccc3C)n2)cc1 | – | – | 123.3 | – | · | ·
CC1(C(=O)Nc2ccc3c(c2)OCO3)CC1(Cl)Cl (centres undefined) | – | – | – | – | – | –
Cc1nonc1NC(=O)CSc1nc2c(C)cccc2cc1C#N | + | – | – | – | – | –
COc1ccc([C@H]2CC(=O)C=C(c3c(OC)cccc3OC)C2)cc1 | ? | – | – | – | · | –
COc1ccc(N2CCN(C(=O)c3cc(=O)c4cc(C)c(C)cc4o3)CC2)cc1 | – | – | 110.8 | – | – | –
O=C1c2ccccc2C(c2nnnn2Cc2ccccc2)N1Cc1ccc2c(c1)OCO2 (centres undefined) | – | · | · | · | · | ·
CC(C)C(NC(=O)c1ccccc1)C(=O)NCCc1ccccc1 (centres undefined) | – | – | – | – | – | –
CC(=O)c1ccc(N2CCN(C(=O)c3cccc(Oc4ccccc4)c3)CC2)cc1 | – | – | 78.5 | – | – | –
COc1ccc(CN(C(=O)c2cccc(OC)c2)C2CCS(=O)(=O)C2)cc1 (centres undefined) | – | · | – | – | – | –
COc1ccccc1S(=O)(=O)N(C)C[C@@H]1OCc2cnnn2CCCC(=O)N([C@H](C)CO)C[C@H]1C | – | · | – | – | · | ·
CC1(C)CC(NCCN2CCN(C3=CC(=C(C#N)C#N)CC(C)(C)C3)CC2)=CC(=C(C#N)C#N)C1 | – | – | – | – | – | –
O=C(Nc1ccc(-c2noc(COc3ccccc3Cl)n2)cc1)c1ccco1 | + | – | – | – | – | –
O=S(N1CCc2ccccc21)C12CC3CC(CC(C3)C1)C2 (centres undefined) | + | – | – | – | – | –
CCc1cc2c(=O)[nH]c(Cc3ccccc3)nc2s1 | – | – | – | – | – | –
COC(=O)c1ccc(/C(O)=C(\C#N)c2nc3ccccc3s2)cc1 | – | – | 51 | – | – | –
Cc1cc(/C=C(/C#N)C(=O)O)c(C)n1-c1cccc2ccccc12 | – | – | 76 | – | – | –
Cc1ccsc1C(=O)N1CCCC(N(C)Cc2ccccc2)C1 (centres undefined) | – | – | – | – | – | –
COc1cccc(CNc2ccc3c(c2)ncn3C(C)C)c1OC | – | 20 | – | – | – | –
CC(=O)Nc1ccc(S(=O)(=O)NCCC(=O)OCC(=O)c2ccccc2)cc1 | – | – | – | – | – | –
C=CCc1cccc(/C=N/NC(=O)CCCNc2ccc(C)cc2)c1O | – | – | – | – | – | –
COc1ccc(Cn2ccnc2SCC(=O)Nc2ccc(F)cc2F)cc1 | – | · | – | – | · | ·
COc1ccc(CCN2C(=O)CC(NNc3ccc([N+](=O)[O-])cc3)C2=O)cc1OC (centres undefined) | + | – | – | – | – | –
COCCCN(C(=O)Cc1ccc(S(=O)(=O)N2CCOCC2)s1)c1c(N)n(Cc2ccccc2)c(=O)[nH]c1=O | – | – | – | – | · | ·
COc1ccc(NCc2nn(CC(=O)c3ccc(Br)cc3)c3[n+]2CCCCC3)cc1 | – | – | – | – | – | –
CCCN(C(=O)c1cc(Cl)nc2ccccc12)C1CCS(=O)(=O)C1 (centres undefined) | – | – | 75.1 | – | – | –
COc1cc(/C=C2\SC(=S)N(NS(=O)(=O)c3ccc(C)cc3)C2=O)cc(OC)c1OC | – | – | 55 | – | – | –
CC1CC(C)CN(CCCNS(=O)(=O)c2ccc3c(c2)oc(=O)n3C)C1 (centres undefined) | + | – | – | – | · | ·
Clc1ccc(N=c2ssnc2Cl)cc1 | – | – | – | 66.8 | – | –
CCC(C)(C)n1nnnc1C(c1cccc(C#N)c1)N1CCN(c2cccc(C)c2C)CC1 (centres undefined) | – | – | 51 | – | – | –
Cc1ccc2c(c1)c(/C=C/c1cc[n+](C)cc1)c(C)n2C | ? | – | – | 52.6 | · | ·
